Assay outcomes deposited in PubChem by several laboratories.
MIN6 prolif = MIN6 beta-cell proliferation induction. MIN6 cells proliferation, ATPlite luminescence, 48 h; cells starved in 0.2% serum; 100% = growth in 10% serum. proliferation, % at 10 µM. 330,000 compounds, 0.29% hits. AID 2380;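 active means compounds whose signal lies at least 3.5 SD above the mean of all wells on their plate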;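 further: 0% = DMSO-treated cells in low-serum medium and 100% = 10% serum control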
GASC-1 inh = inhibitors of human GASC-1 (JMJD2C) demethylase. Q9H3R0. GST-JMJD2C(1-420) H3K9me3 demethylation, DELFIA europium. inhibition, % at 2.35 µM. 330,000 compounds, 0.069% hits. AID 2099;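 active means more than half of a compound's replicate wells show inhibition beyond 50%, single wells judged on their own value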;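 further: signal counts dimethyl H3K9 product captured on neutravidin plate; 0% = median of DMSO wells and 100% = 0.3 times that DMSO median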
Target sequence (Q9H3R0 1-420 limits assumed): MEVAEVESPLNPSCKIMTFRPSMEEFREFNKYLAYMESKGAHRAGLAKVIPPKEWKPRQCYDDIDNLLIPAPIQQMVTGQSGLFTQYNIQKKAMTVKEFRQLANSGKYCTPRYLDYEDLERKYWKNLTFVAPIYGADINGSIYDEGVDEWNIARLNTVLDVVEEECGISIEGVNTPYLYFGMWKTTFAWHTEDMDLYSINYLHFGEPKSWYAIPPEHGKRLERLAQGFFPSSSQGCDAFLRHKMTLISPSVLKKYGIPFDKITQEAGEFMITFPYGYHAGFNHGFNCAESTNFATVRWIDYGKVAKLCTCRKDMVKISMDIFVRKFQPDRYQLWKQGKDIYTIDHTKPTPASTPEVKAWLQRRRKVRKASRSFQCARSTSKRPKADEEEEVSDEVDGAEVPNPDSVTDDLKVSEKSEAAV
PfM18AAP inh = blocks P. falciparum M18 aspartyl aminopeptidase. recombinant PfM18AAP, H-Glu-NHMec fluorogenic cleavage. inhibition, % at 7.35 µM. 290,000 compounds, 1.2% hits. AID 1822;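 active means inhibition above the campaign mean inhibition over all tested compounds plus 3 SD, cut at about 28% in these data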;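 further: 0% = plate median of test compound wells and 100% = 2 mM ZnCl2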
ALR inh = blocks human ALR sulfhydryl oxidase activity. AID 485317. 290,000 compounds, 3.8% hits. purified ALR, DTT oxidation, H2O2 HRP-luminol luminescence. P55789. inhibition, % (test concentration not listed);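 active means mean replicate inhibition above about 79%, with every replicate also reaching it, limit read from the data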
Granule exo inh = blocks lytic granule exocytosis; TALL-104 LAMP-1 surface exposure, flow cytometry; cells stimulated with thapsigargin and PMA; inhibition, % at 10 µM; 360,000 compounds, 0.66% hits; AID 651702;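 active means inhibition above about 55%, limit read from the data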
SMARCA2 act = increases SMARCA2 function in MMTV reporter cells. MG213 cells, MMTV-luciferase reporter, dexamethasone, overnight. activation, % at 9.1 µM. 370,000 compounds, 1% hits. AID 652017; in the data active means activation above about 7.8%;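 further: 0% = vehicle wells and 100% = reference activator wells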
Numbers without * were called inactive; . = not tested or not shown. Compounds with a hit are over-represented: about 5.4% of the library has one in this group of screens.

SMILES | MIN6 prolif | GASC-1 inh | PfM18AAP inh | ALR inh | Granule exo inh | SMARCA2 act
OC(c1ccccc1)(c1ccccc1)C1CCN(CCCNc2cccc(Br)c2)CC1 | . | . | . | . | . | -4.5
O=C(CSc1nc(-c2ccc(Cl)cc2)[nH]c(=O)n1)Nc1cccc(Cl)c1 | -4.0 | 9.6 | 9.1 | 99.3* | 2.3 | 2.0
COc1ccc(NC(=O)C/C(C)=N/NC(=O)C(=O)NC(C)C)c(OC)c1 | -3.7 | -0.8 | -11.8 | 1.9 | -1.8 | 7.9*
O=C(c1ccc(OCC2CCCO2)cc1)N1CCN(c2ccccc2)CC1 (configuration not stated) | 1.4 | -7.8 | 5.0 | 97.8* | -1.4 | -3.5
Cc1cc(NS(=O)(=O)c2ccc(NC(=O)CCCOc3ccccc3C)cc2)nc(C)n1 | -2.2 | 4.1 | 6.5 | 98.8* | 11.0 | -2.5
O=C1NC(=S)S/C1=C/c1ccc(OC(=O)c2ccco2)cc1 | -2.3 | -1.0 | -9.9 | -2.6 | 79.4* | -0.9
O=C(OCc1cn(Cc2cccc(F)c2F)nn1)N1CCOCC1 | . | . | . | . | . | -1.9
O=C(Cc1ccc(Br)cc1)N1CCN(C(=O)c2ccccc2)CC1 | 3.3 | 4.8 | . | -1.1 | -1.0 | -1.7
N#Cc1c(N)[nH]c(C(=O)c2ccccc2)c1-c1ccc(Br)cc1 | . | . | . | . | . | -1.9
CCN(CC)C(=O)C1=C(C)N(CCCOC)C(=O)C(CC(=O)NCCCCc2ccccc2)C1 (configuration not stated) | . | . | . | . | 3.4 | -1.6
CC(C)(C)NNC(=S)Nc1cccc(C(F)(F)F)c1 | -0.6 | 54.2* | -5.2 | 3.7 | -5.0 | -1.2
O=S(=O)(O)c1cc(O)ccc1O | -6.4 | 1.5 | . | 16.0 | 1.6 | -6.5
CCOC(=O)C1(Cc2ccccc2)CCN(Cc2ccccc2[N+](=O)[O-])CC1 | . | . | . | . | . | -2.4
COC(=O)C1=C(C)N(Cc2ccccc2C(F)(F)F)C(=NCc2ccc(OC)cc2)NC1c1cccc(F)c1 (configuration not stated) | . | . | . | . | . | -2.2
O=C(N[C@H](C(=O)N1CCC[C@H]1C(=O)NC1CCCC1)C1CCCCC1)C1CC1 | . | . | . | . | . | -0.3
CC/C(=C(\c1ccc(O)cc1)c1ccc(OCCN(C)C)cc1)c1ccccc1 | -7.7 | -6.8 | 5.9 | 97.0* | 17.9 | -4.9
Cc1ccc(S(=O)(=O)n2nc(OC(=O)c3c(F)cccc3Cl)cc2N)cc1 | -1.7 | 2.8 | 2.3 | -2.8 | 78.0* | 3.8
CN(C)c1ccc(NC(=O)CN2CCC(N3CCCCC3)CC2)cc1 | 3.6 | 81.7 | -4.4 | 99.3* | 10.5 | -4.0
Cc1noc(NC(=O)c2ccc(F)cc2)c1C#N | -0.3 | -8.6 | -16.2 | -5.1 | -0.9 | -1.6
O=S1(=O)c2c(cccc2N2CCC[C@@H]2CO)OCCCN1C1CC1 | . | . | . | . | . | 0.3
Nc1ccc(N2CCN(c3ccc(F)cc3)CC2)cc1 | -3.4 | 9.8 | 9.1 | 99.0* | -3.3 | 0.2
COc1cc(CNc2ccc3[nH]c(=O)[nH]c3c2)ccc1OCc1ccc(F)cc1 | -1.6 | 2.3 | -22.6 | 89.4* | 18.3 | -3.9
N#Cc1c(SCC(=O)Nc2ccc(Cl)cc2Cl)sc2c(O)cc(=O)[nH]c12 | -5.7 | 2.9 | 10.7 | 98.6* | 5.2 | 7.8*
C=CCSc1nc(O)c(C2OC(=O)c3c2ccc(OC)c3OC)c(=O)n1-c1ccccc1 (configuration not stated) | -0.1 | -15.6 | -10.1 | 97.3* | 8.3 | -4.7
O=C(NN1C(=O)/C(=C/c2ccc(O)cc2)SC1=S)c1ccccc1O | -2.5 | 2.5 | 5.8 | 99.4* | 10.5 | -3.1
CCn1nc(NC(=O)c2cccnc2)c2cc3ccccc3nc21 | 3.5 | 2.6 | -2.5 | -7.2 | -0.8 | 2.6
Cc1cccc(NC(=O)NCCCN2CCN(c3ccc(F)cc3)CC2)c1 | . | . | . | . | . | 4.3
CCc1ccc(-c2cn(C3CCCCC3)c(=S)[nH]2)cc1 | -2.2 | 2.7 | -3.2 | 96.5* | -0.8 | -2.3
O=[N+]([O-])c1ccc(NN=Cc2cccc3ccccc23)cc1 | . | . | . | . | 12.7 | -2.8
COc1cc(C(C[N+](=O)[O-])c2c(C)[nH]c3ccccc23)ccc1O (configuration not stated) | -2.5 | -0.7 | 29.3* | 98.8* | 0.1 | -2.6
